Measurements published in the supplement of paper PMC13380429.
Values without a mark were called inactive.

System: Vero E6 infected with SARS-CoV-2
Assay: inhibition of SARS-CoV-2 cytopathic effect; higher = more antiviral protection, active = above 15
Settings: 48 h

Row | SMILES | inhibition of SARS-CoV-2 cytopathic effect (1 nM) | inhibition of SARS-CoV-2 cytopathic effect (8.33 nM) [%] | inhibition of SARS-CoV-2 cytopathic effect (100 nM) [%] | inhibition of SARS-CoV-2 cytopathic effect (833.33 nM) [%] | inhibition of SARS-CoV-2 cytopathic effect (10000 nM) [%]
1 | CCCCCCCCCCCCCCCCCCO [octadecan-1-ol] | -0.16% | -0.19 | -2.3 | -2.63 | 2.04
2 | C[n+]1cccc(C(=O)[O-])c1 [trigonelline] | 5.14% | 3.85 | 1.81 | 1.44 | 0.82
3 | O=Nc1c(-c2c(O)[nH]c3ccccc23)[nH]c2ccccc12 [indirubin-3-monoxime] | 0.43% | 0.8 | 1.06 | 5.66 | 3.83
4 | CN1C2C=C(c3sccc3Br)CC1CC2 (stereo not given) | 24.2% (active) | -2.54 | -0.99 | -2.31 | 3.11
5 | CCC(=O)O[C@H]1[C@H](O[C@@H]2[C@@H](C)[C@H](O[C@H]3C[C@@](C)(OC)[C@@H](O)[C@H](C)O3)[C@@H](C)C(=O)O[C@H](CC)[C@@](C)(O)[C@H](O)[C@@H](C)C(=O)[C@H](C)C[C@@]2(C)O)O[C@H](C)C[C@@H]1N(C)C [erythromycin-estolate] | -0.2% | 1.07 | 2.51 | 2.85 | -0.99
6 | CCCCCN(CCCOC)C(=O)[C@@H](CCC(=O)O)NC(=O)c1ccc(Cl)c(Cl)c1 [dexloxiglumide] | -5.32% | -1.73 | 2.58 | -1.51 | 2.38
7 | CCC(=O)[C@@]1(C)[C@H](C)C[C@H]2[C@@H]3CCC4=CC(=O)C=C[C@]4(C)[C@H]3[C@@H](O)C[C@@]21C [rimexolone] | -1.78% | -0.66 | -2.92 | 0.22 | -2.54
8 | Cn1c(COc2ccc(CC3SC(=O)NC3=O)cc2)nc2ccccc2c1=O (stereo not given) [balaglitazone] | -1.69% | -0.56 | -0.1 | -2.45 | -7.04
9 | CCCC[C@]1(CC)CS(=O)(=O)c2cc(CNC(CC(=O)O)CC(=O)O)c(OC)cc2[C@@H](c2ccccc2)N1 | 3.94% | 3.04 | 5.12 | 1.44 | 1.53
10 | N#Cc1ccc(N(Cc2ccc(Br)cc2)n2cnnc2)cc1 | 1.03% | -0.63 | 3.36 | 2.99 | -2.52
11 | CCc1nc2c(C)nc(C)cc2n1-c1ccc(CCNC(=O)NS(=O)(=O)c2ccc(C)cc2)cc1 [grapiprant] | -1.43% | -2.32 | -2.77 | -5.47 | -1.61
12 | NC(N)=O [urea] | -3.97% | -3.63 | -2.79 | -2.47 | -3.31
13 | C[C@]12CCC(=O)C[C@@H]1CC[C@@H]1[C@@H]2CC[C@]2(C)C=CC[C@@H]12 [androstenone] | -0.13% | -0.62 | -1.17 | 0.87 | -0.03
14 | COc1[nH]c2ccc(F)cc2c1C(=O)OCC1CCN(CCNS(C)(=O)=O)CC1 | 2% | 2.46 | 0.98 | 0.39 | 1.56
15 | Nc1nccc2c1ncn2C1C=C(CO)C(O)C1O (stereo not given) [3-deazaneplanocin-A] | 0.46% | 1.89 | 3.16 | 5.38 | -3.44
16 | Cc1cc(NC(=O)C2=C(O)c3ccccc3S(=O)(=O)N2C)no1 [isoxicam] | -3.86% | -3.12 | -4.12 | -2.59 | -0.72
17 | O=C(O)[C@H](O)[C@@H](O)[C@H](O[C@@H]1O[C@H](CO)[C@H](O)[C@H](O)[C@H]1O)[C@H](O)CO [maltobionic-acid] | -0.69% | -2.72 | -1.55 | -3.61 | -1.2
